# Laboratory results as given in PubChem BioAssay (NCATS).
# Results filed as inconclusive are left out. Activity calls are given as the source filed them. Calls follow the shape of the dose curve; as a rule, active = well fitted inhibition curve with a large enough effect; inconclusive = small, poorly fitted or top-dose-only effect, or effect the other way; inactive = flat fitted curve, though single readings scatter.
# Molecular target: Ubiquitin carboxyl-terminal hydrolase 2 (Homo sapiens) (UniProt O75604)
# Sequence (O75604 whole entry, looked up): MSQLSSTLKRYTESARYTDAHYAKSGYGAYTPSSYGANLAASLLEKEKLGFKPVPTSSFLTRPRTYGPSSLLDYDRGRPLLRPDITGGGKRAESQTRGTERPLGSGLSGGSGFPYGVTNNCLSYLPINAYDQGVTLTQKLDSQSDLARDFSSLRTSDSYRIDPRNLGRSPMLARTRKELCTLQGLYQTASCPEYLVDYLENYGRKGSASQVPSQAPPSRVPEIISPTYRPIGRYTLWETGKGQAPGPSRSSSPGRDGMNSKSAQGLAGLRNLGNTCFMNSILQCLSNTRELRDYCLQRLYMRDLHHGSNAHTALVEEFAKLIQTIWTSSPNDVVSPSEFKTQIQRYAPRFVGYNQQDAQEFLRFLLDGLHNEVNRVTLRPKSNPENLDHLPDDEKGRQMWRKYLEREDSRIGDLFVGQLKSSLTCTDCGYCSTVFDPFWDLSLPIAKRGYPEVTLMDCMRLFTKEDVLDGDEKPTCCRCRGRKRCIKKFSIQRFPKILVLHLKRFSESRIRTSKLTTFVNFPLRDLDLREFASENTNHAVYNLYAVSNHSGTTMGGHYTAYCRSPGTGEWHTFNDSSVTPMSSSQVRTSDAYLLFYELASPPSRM
# Assay: qHTS Validation Assay for Inhibitors of Ubiquitin-specific Protease USP2a Using CHOP2 as the Reporter (AID 463106);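 also: plate controls were DMSO for no effect and full inhibition by NEM for full effect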
# Conditions: USP2a cleavage of CHOP2 reporter, enzymatic; series mostly up to 38.3 µM; activity, negative = inhibition: at the top concentration
# Description: NIH Molecular Libraries Screening Centers Network [MLSCN]
# NIH Chemical Genomics Center [NCGC]
# PI Name: Nicholson, Ben. Progenra Inc, Malvern, PA
# Homeostasis of cellular proteins is maintained through a combination of synthesis and degradation. The pathway that accounts for the majority of protein degradation is the ubiquitin-proteasomal pathway. Ubiquitin (Ub) is highly conserved in all cells and the generation of a multi-Ub chain typically targets proteins for degradation by the proteasome. However, ubiquitination is highly reversible and dynamic. Deubiquitination, the reverse process, is catalyzed through the action of enzymes referred to as isopeptidases or deubiquitinating enzymes (DUBs). This group of enzymes is collectively responsible for maintaining adequate pools of free ubiquitin and regulating the ubiquitination status of cellular proteins. The class of DUBs referred to as the ubiquitin-specific proteases (USP) family functions endoproteolytically to cleave Ub chains from a wide range of protein substrates. USP2a deubiquitinates fatty acid synthase (FASN) which has recently been identified as an emerging oncology target. To identify inhibitors of USP2a a cell-free assay was employed.
# The reporter enzyme chosen is an enterokinase called CHOP2, which is activated when the Ub is cleaved by USP2. The free and now activated reporter can subsequently act on its reporter substrate. […] The assay was developed by Progenra, Inc. and has been licensed for sale by LifeSensors, Inc. as Ub-CHOP2-Reporter-Kit (#PR1101).
# NCGC Assay Protocol Summary:
# The assay buffer, prepared fresh at the day of the assay, contains 20mM Tris-HCl pH 8.0, 2mM CaCl2, 2mM beta-Mercaptoethanol, 0.05% CHAPS. 3ul of 20nM (10nM final) USP2 core, which is stored on ice, is dispensed into a medium-binding black solid Kalypsys 1,536 well plate using the Kalypsys dispenser. The assay plate is then pinned with 23nL compound with the Kalypsys pintool in columns 5-48. The controls are pinned as follows: column 1 two-fold dilutions of 2M NEM in duplicate; column 2 2M NEM (final concentration 38.2mM); column 3&4 DMSO. The assay plate is incubated at RT for 30min. Subsequently, 1.5uL of 100nM (25nM final) Ub-CHOP2 and 1.5uL of 100nM (25nM final) Reporter Substrate (both stored on ice and protected from light) were dispensed into the plate using the Kalypsys dispenser. Plates were read after 60min RT incubation on a ViewLux (Perkin Elmer) plate reader using the following wavelengths Ex 485nm /Em 531nm.
# Data were normalized to the to AC100 inhibition (NEM). Concentration-response curves were fitted to the normalized data and the concentration-response curves were then classified based on curve quality (r2), response magnitude and degree of measured activity. The time zero reading was used to flag fluorescence artifacts.
# Keywords: ubiquitination, deubiquitination, proteases, profluorescent, MLSMR, MLPCN, NIH Roadmap, qHTS, NCGC
row,Structure (SMILES),"activity, negative = inhibition"
1,C=CCc1ccccc1OCC(O)CNC(C)C (stereo not given),1.59% (inactive)
2,CN(C)CC[C@@H](c1ccc(Br)cc1)c1ccccn1,-1.01% (inactive)
3,CCc1cccc(N(C)C(N)=Nc2cccc3ccccc23)c1,0.908% (inactive)
4,CC(C)(Oc1ccc(CCNC(=O)c2ccc(Cl)cc2)cc1)C(=O)O,1.58% (inactive)
5,CC[N+](C)(C)c1cccc(O)c1,1.33% (inactive)
6,CCN(CC)CCNC(=O)c1ccc(NC(C)=O)cc1,-3.92% (inactive)
7,CC(=O)Nc1nnc(S(N)(=O)=O)s1,1.91% (inactive)
8,COCCOC(=O)C1=C(C)NC(C)=C(C(=O)OC(C)C)C1c1cccc([N+](=O)[O-])c1 (stereo not given),0.321% (inactive)
9,c1ccc2c(c1)CCCC2C1=NCCN1 (stereo not given),0.961% (inactive)
10,CN=C(NC#N)NCCSCc1nc[nH]c1C,-0.569% (inactive)
11,CC(=O)Oc1cc(C(C)C)c(OCCN(C)C)cc1C,1.72% (inactive)
12,CC(=O)OCC1=C(C(=O)O)N2C(=O)[C@@H](NC(=O)Cc3cccs3)[C@H]2SC1,-1.62% (inactive)
13,CC(=O)OC(C)C[N+](C)(C)C (stereo not given),3.81% (inactive)
14,CN(C)CCCN1c2ccccc2Sc2ccccc21,-1.79% (inactive)
15,NC(Cc1ccc(Cl)cc1)C(=O)O (stereo not given),0.374% (inactive)
16,CNCCCN1c2ccccc2CCc2ccccc21,-0.477% (inactive)
17,COc1cc(C(=O)OCCCN2CCCN(CCCOC(=O)c3cc(OC)c(OC)c(OC)c3)CC2)cc(OC)c1OC,-3.85% (inactive)
18,C#CCN(C)CCCOc1ccc(Cl)cc1Cl,2.99% (inactive)
19,O=C(O)CP(=O)(O)O,-0.512% (inactive)
20,Cc1cccc(C)c1NC(=O)C(C)N (stereo not given),-0.514% (inactive)

row,Structure (SMILES),"activity, negative = inhibition"
1,CCc1c(C)[nH]c2c1C(=O)C(CN1CCOCC1)CC2 (stereo not given),-0.814% (inactive)
2,CN1C(=O)CC[C@H]1c1cccnc1,0.818% (inactive)
3,NCCCNCCSP(=O)(O)O,1.46% (inactive)
4,Cc1nc2c([nH]1)c(=O)n(C)c(=O)n2Cc1ccco1,1.01% (inactive)
5,O=C(O)CN(CCN(CC(=O)O)CC(=O)O)CCN(CC(=O)O)CC(=O)O,1.71% (inactive)
6,CC(C)(C)NCC(O)c1cc(O)cc(O)c1 (stereo not given),-0.886% (inactive)
7,CNC1(C)C2CCC(C2)C1(C)C (stereo not given),-0.991% (inactive)
8,CN/C(=C\[N+](=O)[O-])NCCSCc1ccc(CN(C)C)o1,-1.37% (inactive)
9,NS(=O)(=O)c1cc2c(cc1Cl)NC(C1CC3C=CC1C3)NS2(=O)=O (stereo not given),-2.25% (inactive)
10,CO[C@@]1(NC(=O)CSCC#N)C(=O)N2C(C(=O)O)=C(CSc3nnnn3C)CS[C@@H]21,2.74% (inactive)
11,Nc1nc(N)c2nc(-c3ccccc3)c(N)nc2n1,0.698% (inactive)
12,COC(=O)C1=C(C)NC(C)=C(C(=O)OC(C)(C)CN(C)CCC(c2ccccc2)c2ccccc2)C1c1cccc([N+](=O)[O-])c1 (stereo not given),-1.8% (inactive)
13,NC1=NCC2c3ccccc3Cc3ccccc3N12 (stereo not given),1.08% (inactive)
14,CN(C)C(=O)Oc1cccc([N+](C)(C)C)c1,4.36% (inactive)
15,CC(C)[N+](C)(CCOC(=O)C1c2ccccc2Oc2ccccc21)C(C)C,0.0601% (inactive)
16,NC/C=C/C(=O)O,4.51% (inactive)
17,CCO/C([O-])=N/c1c[n+](N2CCOCC2)no1,2.48% (inactive)
18,CC(C)(C)c1ccc(C(=O)CCCN2CCC(OC(c3ccccc3)c3ccccc3)CC2)cc1,-6.79% (inactive)
19,O=C(CCNNC(=O)c1ccncc1)NCc1ccccc1,0.916% (inactive)
20,CC1=C(C)C(=O)C(CCCCC#CCCCC#CCO)=C(C)C1=O,-1.42% (inactive)
